These results are taken from PubChem BioAssay (NCATS).

Results filed as inconclusive are left out. Unmarked numbers belong to inactive results. Activity calls are given as the source filed them. Calls come from the whole dose curve; as a rule, active = well fitted inhibition curve with a large enough effect; inconclusive = small, poorly fitted or top-dose-only effect; inactive = flat fitted curve, though single readings scatter.

The test system of one assay is CRL-7250. Put plainly: Cytotoxic Profiling of Annotated Libraries Using Quantitative High-Throughput Screening (AID 1296008). For max response: % is set by controls: 0 for no effect and ±100 for the full control effect. Note: potency is the fitted concentration of half-maximal effect. The settings on record: Five cell lines viability, CellTiter-Glo ATP luminescence, 48-72 h; max response: hits give low values. Summed up: (§1)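 Compounds were pin-transferred onto cells and incubated 48 or 72 hr at 37 degree Celsius, 95% humidity. CellTiter-Glo was added, plates sat 10 min at room temperature, then ATP-coupled luminescence was imaged as the viability read-out.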
(In general: In ATP-based viability assays light output follows the ATP content of the culture.)

The next assay relates to HEK293. Described as above. Conditions: Five cell lines viability, CellTiter-Glo ATP luminescence, 48-72 h; max response: hits give low values. Summed up:
as §1

The test system of another assay is NIH3T3. The description is as above. Conditions: Five cell lines viability, CellTiter-Glo ATP luminescence, 48-72 h; max response: hits give low values. Put shortly: as §1
Assay [1] deals with HaCat. Described as above. Conditions: Five cell lines viability, CellTiter-Glo ATP luminescence, 48-72 h; max response: hits give low values. Summed up:
as §1

The subject of assay [2] is HACAT. Briefly: qHTS assay to identify novel small-molecules to repurpose for Merkel cell carcinoma treatment (AID 1296009). Conditions: MCC and control cell lines, CellTiter-Glo viability, 72 h; at 44.8 µM (top of the series) unless noted. Put shortly:
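Viability readout: ATP luminescence (CellTiter-Glo) after 72 hr drug exposure at 37 degree celsius. Dose-response format was 8 points for NPC and 11 points for MIPE; data normalized to in-plate controls.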
Background: In qHTS, concentration-response curves come from the screen itself.

The next assay relates to KB-3-1. Briefly: Cytotoxic Profiling of Annotated Libraries Using Quantitative High-Throughput Screening (AID 1296008). For max response: % is set by controls: 0 for no effect and ±100 for the full control effect. Note: potency is the fitted concentration of half-maximal effect. The settings on record: Five cell lines viability, CellTiter-Glo ATP luminescence, 48-72 h; max response: hits give low values. Put shortly: as §1
Note: nearly all actives have a fitted effect of over 60% in size.

In the case of `COc1cc(C(N)=O)nc(-c2ccccn2)c1O`, the values for the max response in the assay on CRL-7250, with HEK293 and in the assay with NIH3T3 were -12.9%, -3.89% and -4.41%, respectively.

With `CCOc1cc(C(C)(C)C)ccc1C1=N[C@@](C)(c2ccc(Cl)cc2)[C@@](C)(c2ccc(Cl)cc2)N1C(=O)N1CCN(CC(=O)N2CCOCC2)CC1`, the values for the Potency in the assay with CRL-7250, with HEK293 and in the assay with NIH3T3 were 14.8 µM (active), 4.17 µM (active) and 10.1 µM (active), respectively.

Regarding `COC(=O)C1=COC(O[C@@H]2O[C@H](CO[C@@H]3O[C@H](COC(=O)/C=C\c4ccc(O)cc4)[C@@H](O)[C@H](O)[C@H]3O)[C@@H](O)[C@H](O)[C@H]2O)C2C(CO)=CCC12` (stereo partly drawn), the max response in the assay on CRL-7250 is -64.3%; in the assay on HEK293 it was -82.6%; in the assay with NIH3T3, -28.7%.

Take `CC1CCC/C=C/C(=O)c2c(O)cc(O)cc2CC(=O)O1` (stereo not drawn): the Potency is 7.31 µM (active) in the assay with CRL-7250, 4.11 µM (active) in the assay with HEK293 and 14.6 µM (active) in the assay on NIH3T3.

As for `N#Cc1ccc(O[C@@H]2c3ccccc3C[C@H]2N2CCC[C@@H](N)C2)c(Cl)c1`, the max response with CRL-7250 is -27.9%. Further, the Potency with HEK293 is 20.6 µM (active). Further, the compound was called inactive in the assay on HaCat [1] and with HACAT [2].

With `CC(C)(O)/C=C/C(=O)[C@](C)(O)[C@H]1[C@H](O)C[C@@]2(C)[C@@H]3CC=C4[C@@H](C[C@H](O[C@@H]5O[C@H](CO)[C@@H](O)[C@H](O)[C@H]5O)C(=O)C4(C)C)[C@]3(C)C(=O)C[C@]12C`, the max response was -1.87% in the assay on CRL-7250 and -10.4% with HEK293. The compound was called inactive with NIH3T3.

For the compound `Cc1noc(-c2ccc(-c3ccc(CC(=O)O)cc3)cc2)c1NC(=O)O[C@H](C)c1ccccc1Cl`, the figures for the max response in the assay with CRL-7250 and with HEK293 were -11.1% and -3.72%, respectively. The Potency in the assay with NIH3T3 was 7.31 µM (active).

For the compound `COC1CC(O[C@H]2CC[C@]3(C)C4CC[C@@]5(C)C(=O)[C@]4(CC[C@@H]3C2)CC[C@@H]5C2=CC(=O)OC2)OC(C)C1OC1OC(COC2OC(CO)C(O)C(O)C2O)C(O)C(O)C1O` (stereo partly drawn), the results for the Potency with CRL-7250 and in the assay on HEK293 were 1.55 µM (active) and 1.23 µM (active), respectively. In addition, the call in the assay on NIH3T3 was inactive.

Consider `C#CC(=O)N(c1ccc(OC)cc1OC)C(C(=O)NCC(=O)OCC)c1cccs1` (stereo not drawn), for which the results for the Potency in the assay with CRL-7250, in the assay on HEK293 and in the assay with NIH3T3 were 0.206 µM (active), 0.259 µM (active) and 0.164 µM (active), respectively.

With `COc1cc(C[C@H]2C(=O)OC[C@@H]2Cc2ccc(OC)c(OC)c2)ccc1O`, the results for the Potency in the assay with CRL-7250 and in the assay on HEK293 were 0.508 µM (active) and 1.01 µM (active), respectively. Moreover, the compound was classed as inactive with HaCat [1] and in the assay on HACAT [2]. Further, the max response in the assay with NIH3T3 is -24.5%.

With `Cn1nc(-c2ccc(C(F)(F)F)cc2)nc2c(=O)n(C)c(=O)nc1-2`, the Potency in the assay on CRL-7250 is 14.6 µM (active); in the assay on HEK293, 6.51 µM (active); in the assay with NIH3T3 it was 1.3 µM (active).

Consider `C=C1C(=O)O[C@@H]2C(OC(=O)/C(C)=C\C)/C(C)=C\C(=O)/C=C(\C)C[C@H](O)[C@@H]12` (stereo partly drawn), for which the figures for the Potency in the assay on CRL-7250, with HEK293 and in the assay with NIH3T3 were 10.1 µM (active), 2.55 µM (active) and 9.04 µM (active), respectively.

Consider `C=C1CC2OC(=O)C(=C)C2C(OC(=O)/C(C)=C\C)CC2(C)OC1=CC2=O` (stereo not drawn), for which the Potency was 14.3 µM (active) with CRL-7250, 2.86 µM (active) with HEK293 and 12.8 µM (active) in the assay with NIH3T3.

As for `CCN(CCNC(=O)Nc1ccccc1Br)c1cccc(C)c1`, the max response in the assay with CRL-7250 is -1.67%; with HaCat [1], 0.35%; in the assay on KB-3-1, 2.25%.

As for `C/C=C/C=C/C=C/C(=O)O[C@@H]1C=C(CO)C(O)(C(=O)OC)[C@@]2(C)CCCC(C)(C)C12` (stereo partly drawn), the max response in the assay with CRL-7250 was -4.29%; with HaCat [1], 2.7%; with KB-3-1, -3.74%; in the assay on NIH3T3, 4.09%.

Regarding `C=CC(=O)N1CCC[C@@H](n2nc(-c3cccc(C(=O)Nc4ccc(C(C)C)c(C)c4)c3)c3c(N)ncnc32)C1`, the values for the Potency in the assay on CRL-7250 and in the assay with HaCat [1] were 20.6 µM (active) and 16.4 µM (active), respectively. Besides, in the assay on KB-3-1, the max response is -9.98%.

With `C=CC(=O)N1CCCC(n2nc(-c3ccc(Oc4ccccc4)cc3)c3c(N)ncnc32)C1` (stereo not drawn), the figures for the max response in the assay on CRL-7250 and with KB-3-1 were 3.87% and -21.4%, respectively. Moreover, in the assay on HaCat [1], the Potency was 1.3 µM (active).

In the case of `O=C(CSc1nc2ccccc2c(=O)n1-c1ccccc1)Nc1ccc2c(c1)CCC2`, the max response in the assay on CRL-7250 is 1.59%; with HaCat [1], -10.2%; in the assay on NIH3T3, -0.829%. The compound was called inactive in the assay with KB-3-1.

As for `COc1ccc(NC(=O)c2ccc(C(=N)N(C)C)cc2)c(C(=O)Nc2ccc(Cl)cn2)c1`, the results for the max response in the assay with CRL-7250, in the assay on HaCat [1] and with KB-3-1 were 3.5%, -16.4% and 2.86%, respectively.

Consider `CN1CCN(c2ccc(OC(F)(F)F)c(Nc3ncc4c(n3)-c3c(c(C(N)=O)nn3CCO)CC4)c2)CC1`, for which the max response with CRL-7250 was -11.3%. In addition, the Potency in the assay on HaCat [1] is 0.259 µM (active); with KB-3-1 it was 0.0366 µM (active).

Regarding `COc1cc(-c2cn(C3CCc4c(F)cccc4N(CC(F)(F)F)C3=O)nn2)ccc1-n1cnc(C)c1` (stereo not drawn), the values for the max response in the assay with CRL-7250, in the assay on HaCat [1] and with KB-3-1 were -13.5%, -32.4% and -16.9%, respectively.

With `NCCOc1cc(C(=O)Nc2cc(OCCN)c3ccccc3n2)nc(C(=O)Nc2cc(OCCN)c3ccccc3n2)c1`, the Potency with CRL-7250 was 7.31 µM (active); with HaCat [1] it was 2.63 µM (active); in the assay on KB-3-1, 16.4 µM (active).

On to `COC(CCc1ccc(O)cc1)CC(=O)CCc1ccc(O)cc1` (stereo not drawn), for which the max response in the assay with CRL-7250 is 3.53%; with HaCat [1], -18.6%. For the same compound, in the assay with KB-3-1, the call was inactive.

Turning to `CCCc1cc(C)n(C)c(=O)c1CN(C)C(=O)c1cc(-c2ccc(N3CCN(C(C)C)CC3)nc2)cc2c1cnn2C(C)C`, the max response in the assay on CRL-7250 was -1.11%; in the assay with HaCat [1], 1.32%; with KB-3-1, 4.77%. For the same compound, in the assay on NIH3T3, the compound was called inactive.
